Most compounds without a hit are left out; they make up all but 7.9% or so of the library.
MCF10A rerep: induces DNA re-replication in MCF 10a normal breast cells; Potency, µM (doses to about 46.1 µM), most hits filed as activators; MCF 10A DNA re-replication, Hoechst nuclear intensity, 48 h; 350,000 tested, 2.9% active; further: nearly all actives have a fitted effect of over 50% in size
KB-V1 cytotox: kills drug-selected multidrug resistant KB-V1 cells. KB-V1 MDR cells viability, CellTiter-Glo, 72 h. Potency, µM (titrated, usually from 46.1 µM), usual class: cytotoxic. 400,000 tested, 3.4% active; further: nearly all actives have a fitted effect of over 60% in size
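Cells of the MDR subline KB-V1 are plated, dosed with compound at multiple concentrations, and incubated 72 h at 37 degrees C; CellTiter-Glo is then added and luminescence read after 10 min.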
KB-3-1 tox: KB-3-1 parental cell cytotoxicity; KB-3-1 viability, CellTiter-Glo ATP luminescence, 72 h; Potency, µM (highest dose often 46.1 µM), actives largely listed as cytotoxic; 400,000 tested, 1.4% active; further: nearly all actives have a fitted effect of over 60% in size
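Cytotoxicity in the drug-sensitive parental line KB-3-1 was scored as loss of CellTiter-Glo luminescence following 72 h incubation with compound. Values come from curve fitting of normalized concentration-response data.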
SW480 rereplic: inducers of DNA re-replication in SW480 colon cancer cells; SW480 DNA re-replication, Hoechst DNA content imaging, 48 h; Potency, µM (doses to about 46.1 µM), hits mostly activators; 340,000 tested, 1.8% active; further: nearly all actives have a fitted effect of over 55% in size
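Image-based read-out: total Hoechst fluorescence of nuclei (405 nm excitation, 500-530 nm emission), with hits raising the fraction of high-intensity nuclei. SW480 colon cells incubated 48 hr with compounds at 37 C.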
HT1080-NT tox: kills 2HG-producing HT-1080-NT fibrosarcoma cells | Potency, µM (top dose mostly 46.1 µM), actives largely listed as cytotoxic | AID 686970 | 360,000 tested, 1.6% active | HT-1080-NT fibrosarcoma viability, CellTiter-Glo ATP luminescence, 48 h;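 further: NT is the 2HG producing partner of a matched IDH1 knockdown line; nearly all actives have a fitted effect of over 55% in size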
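Luminescent CellTiter-Glo readout after 48 hours of compound exposure at 37 degrees C defined viability of HT-1080-NT cells. Activity was normalized to DMSO wells and cell-free media wells; concentration-response curves were fitted and assigned curve classes.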
HT1080 IDH1KD tx: HT-1080 IDH1 knockdown cell toxicity (counter line) | 360,000 tested, 2% active | Potency, µM (highest dose often 46.1 µM), actives largely listed as cytotoxic | HT-1080 IDH1 knockdown viability, ATP luminescence, 48 h
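Knockdown cells (IDH1KD HT-1080) received compounds 2 h after plating at 750 cells/well and were kept 48 h at 37 °C in 5% FBS RPMI. A CellTiter-Glo luminescence read gave % activity for curve fitting.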
A number is an active result; – = inactive; ? = inconclusive; · = no result shown; [ ] = dose if it differs, or a comment. The call rests on the fitted dose curve; in most records, active means well fitted curve in the direction sought with a large enough effect; inconclusive means small, poorly fitted or top-dose-only effect, or another doubt; inactive means no such curve, though single readings can be large; an effect the other way counts as inactive or inconclusive.

SMILES	MCF10A rerep	KB-V1 cytotox	KB-3-1 tox	SW480 rereplic	HT1080-NT tox	HT1080 IDH1KD tx
CC1(C(=O)Nc2ccc3c(c2)OCO3)Cc2c(-c3ccc4c(c3)OCO4)ccnc2O1 (stereo not given)	·	?	5.17µM	·	?	2.06µM
Fc1cccc(F)c1-n1c(CN2CCCCC2)csc1=S	?	?	23.1µM	14.6µM	?	?
COC(=O)[C@@]1(Sc2ccc(C)cc2)CC(=O)N(C(=O)/C=C/c2ccccc2)[C@@H]1c1ccccc1	·	–	?	·	?	?
COCCNC(=O)c1cc2c(-c3ccc(Cl)cc3)nn(C)c2s1	–	–	–	–	–	–
CCSc1nsc(NC(=O)Nc2ccc(F)cc2F)n1	?	14.6µM	?	–	?	–
CCOC(=O)N1CCN(C(=O)C(CC)c2ccccc2)CC1 (stereo not given)	–	12µM	–	–	–	–
FC(F)(F)c1cccc(NC(=S)N(CCCN2CCCC2)Cc2cccn2Cc2ccc(Cl)cc2)c1	?	?	?	?	?	23.1µM
Oc1ccc(Nc2nc(-c3ccc(O)cc3)cs2)cc1	13µM	–	?	?	?	?
COc1ccc(-n2ncc(C(=O)NCCCN3CCCCC3)c2C2CCN(C(=O)OC(C)(C)C)CC2)cc1	·	–	–	·	·	·
C[C@@H]1CN([C@@H](C)CO)S(=O)(=O)c2ccc(-c3ccc(C#N)cc3)cc2O[C@@H]1CN(C)Cc1ccccn1	·	–	–	·	–	–
COc1ccc(S(=O)(=O)N2CCOCC2)cc1NC(=O)c1ccc(Cl)cc1	–	–	–	0.231µM	–	–
CCCCCCCNC(=O)C1(CC2CC(c3cccc(Br)c3)=NO2)CCN(C(=O)CCCCCBr)CC1 (stereo not given)	?	–	?	–	16µM	?
Cc1ccc(OCCN2CCN(c3ncnc4sc(C)c(C)c34)CC2)cc1	23µM	–	?	?	–	–
CC(=O)N1CC(C)Sc2ccc(S(=O)(=O)NCCc3ccc(C)cc3)cc21 (stereo not given)	?	–	–	–	–	–
O=S(=O)(c1cc(Br)c(Br)s1)N1CCN(c2ccccc2)CC1	·	–	–	·	·	·
COc1cccc(N2CCN(C(=O)CC(NC(=O)c3ccccc3)c3ccccc3)CC2)c1 (stereo not given)	–	–	–	–	–	–
CCOc1ccc(Cl)cc1-c1cc(C(=O)NC(C)C)[nH]n1	·	–	–	·	–	–
COc1cccc(CN2C(=O)c3ccccc3Sc3ccc(C(=O)N(C)Cc4ccccc4)cc32)c1	·	–	–	·	·	·
COc1cccc(NC(=O)CN(C)C(=O)Cc2ccc3c(c2)CCC3)c1	–	15µM	–	–	–	–
COc1cccc(CNC(=O)C(Cc2ccccc2)NS(=O)(=O)c2ccc3c(c2)oc(=O)n3C)c1 (stereo not given)	·	–	–	·	·	·
CCN(CCNCC(O)COc1ccccc1C(C)C)c1cccc(C)c1 (stereo not given)	?	?	–	–	21µM	18µM
COc1ccccc1N1C(=O)c2cccc3c(N(C)CCO)ccc(c23)C1=O	–	–	–	–[1.84 µM]	–	–
COc1c(C(=O)Nc2ccc3[nH]c(=O)[nH]c3c2)cc2ccccc2c1Br	11µM	–	–	?	–	–
COc1ccc2c(c1)sc1ncc(C(=O)NCc3cccc(Cl)c3)c(=O)n12	·	–	–	·	·	·
CC(=O)N(CCCCl)C(C#N)c1ccccc1 (stereo not given)	–	–	–	–	–	–
SMILES	MCF10A rerep	KB-V1 cytotox	KB-3-1 tox	SW480 rereplic	HT1080-NT tox	HT1080 IDH1KD tx
CC(=O)OC(C=C(C)C)C/C(C)=C/COc1c2ccoc2cc2oc(=O)ccc12 (stereo not given)	–	–	–	–[9.22 µM]	–	–
CC(=O)N1CCN(c2ccc(NC(=O)c3ccccc3)cc2)CC1	–	–	–	–[9.22 µM]	–	–
O=C1CC(SC(=Nc2ccccc2)Nc2ccccc2)C(=O)N1c1ccc(Cl)cc1 (stereo not given)	–	–	–	–	–	–
CN(C)c1ccc(/C=C/c2cc[n+]([O-])c3ccccc23)cc1	·	?	–	·	·	·
CSc1ccc(CN(C)CC(=O)NC(=O)NC(C)(C)C)cc1	–	–	–	–	–	–
O=[N+]([O-])c1ccc(S(=O)(=O)N(CCCN2CCOCC2)Cc2cccs2)cc1	–	?	–	–	–	–
Cc1cc(F)ccc1-n1nnc(C(N)=O)c1C	·	–	–	·	·	·
CC(C)COP(=O)(OCC(C)C)C(Nc1ccccc1)c1ccc2c(c1)OCO2 (stereo not given)	?	6.51µM	?	?	–	–
O=C(CSc1ccc(-c2cccs2)nn1)Nc1ccccc1	–	11.6µM	–	–	–	–
C=CC[C@]12CC=CC(=O)[C@@]1(O)O[C@H](c1ccc(OC)c(OC)c1)[C@H]2C	6.5µM	?	?	?	–	–
Clc1nnc(N/N=C/c2ccccc2)c2ccccc12	18µM	?	?	?	?	?
CCOC(=O)c1c(NC(=O)c2cc3nc(-c4ccc(OC)cc4)cc(C(F)(F)F)n3n2)sc2c1CCC(C)C2 (stereo not given)	·	–	–	·	·	·
FC(F)(F)c1cccc(-c2ccn3ncnc3n2)c1	–	20.6µM	–	–	–	–
CCCc1nc2c(s1)CCc1onc(-c3ccc(OC)cc3)c1-2	8.2µM	–	–	–	–	–
CC(C)(C)C1CCC(=NNc2ccc(S(N)(=O)=O)cc2[N+](=O)[O-])CC1 (stereo not given)	?	–	?	–	?	18.4µM

Screening results: PubChem, National Center for Advancing Translational Sciences (NCATS)
